Results filed as inconclusive are left out. Where a call stands in place of a potency, no number is given. The source made the active and inactive calls. Calls follow the shape of the dose curve; as a rule, active = well fitted curve in the direction sought with a large enough effect in the signal ratio; inconclusive = small, poorly fitted or top-dose-only effect, or a change in a side signal; inactive = no such curve, though single readings can be large or run the other way; the % refers to the signal ratio.

Sequence of Tumor necrosis factor (Homo sapiens) (P01375 whole entry, looked up): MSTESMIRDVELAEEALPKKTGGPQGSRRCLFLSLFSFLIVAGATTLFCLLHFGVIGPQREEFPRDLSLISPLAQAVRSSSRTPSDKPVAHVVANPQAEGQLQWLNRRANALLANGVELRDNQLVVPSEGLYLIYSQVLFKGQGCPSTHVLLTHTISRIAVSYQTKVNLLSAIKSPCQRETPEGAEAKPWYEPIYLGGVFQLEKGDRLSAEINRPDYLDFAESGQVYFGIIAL

The assay has as its target Tumor necrosis factor (Homo sapiens) (UniProt P01375). Description: qHTS assay to identify small molecules that stimulate Tumor Necrosis Factor-alpha (TNF-alpha) secretion (AID 651757). To be noted: Human cells, HTRF 665/615 ratio; series mostly up to 92.2 µM. From the text: National Center for Advancing Translational Sciences [NCATS]
NIH Chemical Genomics Center [NCGC]
National Institutes of Environmental Health Sciences [NIEHS]
National Toxicology Program [NTP]
Tumor Necrosis Factor-alpha (TNF-alpha), a secreted cytokine, plays an important role in inflammatory diseases and immune disorders. TNF-alpha, a 17 kDa cytokine, is mainly secreted by activated macrophages and monocytes in response to several inflammatory and immunological stimuli. To study the effect of environmental chemicals on TNF-alpha secretion, a homogeneous TNF-alpha assay was developed using Time Resolved fluorescence (HTRF) technology based on Time Resolved Fluorescent Resonance Energy Transfer (TR-FRET) (Leister et al., Current Chemical Genomics, 5:21-29, 2011). This assay allows measuring TNF-alpha secreted from the cells in a 1536-well plate format.
THP-1 cells were dispensed at 3000 cells/5ul/well in 1536-well white solid plates. After addition of 23 nl of compound, positive controls and DMSO only, the assay plates were incubated at 37 C for 17 hrs, followed by addition of 5 uLof mixture of cryptate labeled and XL665 labeled anti-TNF-alpha antibodies. After the assay plates were incubated at room temperature for 3 hr, the plates were measured by an EnVision plate reader.
For orientation: Quantitative high-throughput screening tests each substance at several concentrations.
For the compound `Cc1ccc(Br)cc1`, the Potency result is “inactive”.

Take `Cc1ccc(C)c(O)c1`: the Potency entry is “inactive”.

For the compound `C=CC(=O)OCCCC`, the Potency result was “inactive”.

`CC(=O)c1ccccn1`: the Potency entry is “inactive”.

Turning to `Cc1cccc2sc(N)nc12`, the Potency entry is “inactive”.

In the case of `CCOC(=O)OCC`, the Potency result was “inactive”.

For the compound `O=C(O)/C=C/C(=O)O`, the Potency entry is “inactive”.

With `CNC(=O)N(c1ccccc1)c1ccccc1`, the Potency entry is “inactive”.

Regarding `C/C(C=O)=C/c1ccccc1`, the Potency result was “inactive”.

`COc1cccc(N)c1`: the Potency result is “inactive”.

`c1ccc(Nc2ccccc2)cc1`: the Potency result was “inactive”.

For the compound `CCCC(C)CO` (stereo not given), the Potency entry is “inactive”.

As to `O=[N+]([O-])c1ccc(CCO)cc1`, the Potency entry is “inactive”.

Consider `CCCCCCC=O`, for which the Potency entry is “inactive”.

In the case of `C=Cc1ccc(C=C)cc1`, the Potency entry is “inactive”.

As for `CC(C)(C)c1ccc(OCC2CO2)cc1` (stereo not given), the Potency entry is “inactive”.

Regarding `FB(F)F`, the Potency entry is “inactive”.

On to `Cc1cc([N+](=O)[O-])ccc1N`, for which the Potency result is “inactive”.

Turning to `NC(=O)c1ccccc1[N+](=O)[O-]`, the Potency result is “inactive”.

With `Clc1cc(Cl)cc(Cl)c1`, the Potency entry is “inactive”.

Take `Cc1ccc(C)cc1`: the Potency result is “inactive”.

Turning to `COc1ccccc1[N+](=O)[O-]`, the Potency result is “inactive”.

Consider `COC(=O)CC#N`, for which the Potency result is “inactive”.

For the compound `CC(C)c1ccccc1`, the Potency entry was “inactive”.

Regarding `CCc1ccccc1O`, the Potency result is “inactive”.

Take `Oc1c(Cl)ccc(Cl)c1Cl`: the Potency result is “inactive”.

In the case of `NC(=O)c1cccc([N+](=O)[O-])c1`, the Potency result is “inactive”.

As for `[O-]/[N+](=N\O)c1ccccc1`, the Potency entry is “inactive”.

As for `O=[N+]([O-])c1ccc(NCCO)c(OCCO)c1`, the Potency entry is “inactive”.

On to `C/C=C1\CC2C=CC1C2` (stereo not given), for which the Potency result is “inactive”.

Regarding `O=C(O)CNC(=O)c1ccc([N+](=O)[O-])cc1`, the Potency entry is “inactive”.

For `N#CC1(O)CCCCC1`, the Potency result is “inactive”.

In the case of `Cc1ccc(C)c([N+](=O)[O-])c1`, the Potency entry was “inactive”.

With `Cc1cscn1`, the Potency entry was “inactive”.

As to `CC(=O)Nc1cccc(N)c1`, the Potency entry was “inactive”.

Consider `CCCCC(CC)CNCC(CC)CCCC` (stereo not given), for which the Potency entry was “inactive”.

Consider `Cc1ccc(C(C)(C)C)cc1`, for which the Potency result was “inactive”.

`CC(=C/C=C/C(C)=C/C=C/C=C(C)/C=C/C=C(C)/C=C/C(=O)O)/C=C/C(=O)O`: the Potency result was “inactive”.

Consider `CC(=O)OCc1ccco1`, for which the Potency entry is “inactive”.

In the case of `CCN(Cc1ccccc1)c1ccccc1`, the Potency result is “inactive”.

Source of the values: PubChem BioAssay (NCATS).
